Measurements from PubChem BioAssay.
Active and inactive are the calls of the source.

Experiments:
[1] = tested on: Plasmodium falciparum Sir2 (PF13_0152, Sir2A); experiment: pfSir2 binders on small-molecule microarrays, primary screen, biochemical, small-molecule microarray, 635 nm fluorescence (AID 1098); details: small-molecule microarray binding, fluorescence 635 nm; higher = more signal;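 further: score merges spot fluorescence intensity with its signal-to-noise ratio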
[2] = small-molecule microarray binders of probe aDKK1, primary screen, biochemical, biotinylated probe, 635/667 nm fluorescence (AID 1099); details: higher = more signal;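 further: score merges 667nm spot fluorescence with signal to noise across triplicate slides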
[3] = small-molecule microarray binders of probe aCHRDL2, primary screen, biochemical, biotinylated probe, 635/667 nm fluorescence (AID 1100); details: higher = more signal
[4] = splicing luciferase reporter signal modulators, primary screen, spliceosome inhibition project, cell-based, HEK293, splice +/- reporter (AID 1101); details: luminescence, 24 h, higher = more signal, called active from +8 up or from −8 down;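 further: HEK293 cells carrying a splicing-competent luciferase reporter gene; test concentration not given here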
[5] = molecular target: Fibroblast growth factor 10 (Homo sapiens) (UniProt O15520); experiment: FGF10 binders on small-molecule microarrays, primary screen, biochemical, small-molecule microarray, 635 nm fluorescence (AID 1102); details: FGF10 binding, fluorescence 635 nm, higher = more signal
[6] = tested on: glycogen synthase kinase-3 (GSK3A per assay name; protocol says GSK3B); experiment: GSK3 binders on small-molecule microarrays, primary screen, biochemical, small-molecule microarray, 635 nm fluorescence, GSK3A (AID 1103); details: small-molecule microarray binding, fluorescence 635 nm; higher = more signal; further: the record names both GSK3A and GSK3B
[7] = molecular target: Epidermal growth factor receptor (Homo sapiens) (UniProt P00533); experiment: EGFR binders on small-molecule microarrays, primary screen, biochemical, small-molecule microarray, 635 nm fluorescence (AID 1104); details: EGFR binding, higher = more signal;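 further: score merges 667 nm emission intensity with spot signal to noise over triplicate slides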
[8] = molecular target: Follistatin-related protein 3 (Homo sapiens) (UniProt O95633); experiment: FSTL3 binders on small-molecule microarrays, primary screen, biochemical, small-molecule microarray, 635 nm fluorescence (AID 1105); details: FSTL3 binding, higher = more signal;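 further: score merges emission near 667 nm and signal to noise per printed spot across three slides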
[9] = molecular target: Dickkopf-related protein 1 (Homo sapiens) (UniProt O94907); experiment: DKK1 binders on small-molecule microarrays, primary screen, biochemical, small-molecule microarray, 635 nm fluorescence scan (AID 1106); details: DKK1 binding, higher = more signal;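 further: score merges emission near 667 nm with signal to noise over three replicate slides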
[10] = tested on: Inhibin beta A chain (activin A); experiment: INHBA (activin A) binders on microarrays, primary screen, biochemical, small-molecule microarray, 635 nm fluorescence scan (AID 1107); details: small-molecule microarray binding, higher = more signal;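 further: mouse activin A protein probed at 4.33 µg/mL on printed slides; score merges bound-protein fluorescence near 667 nm with spot signal-to-noise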
[11] = tested on: Human papillomavirus type 1a protein E7 (residues 44-93); experiment: HPV1a E7 fragment binders on microarrays, primary screen, biochemical, small-molecule microarray, residues 44-93, 635 nm fluorescence (AID 1108); details: small-molecule microarray binding, fluorescence 635 nm; higher = more signal;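 further: E7 fragment applied at 1 µg/mL in TBST for 1 h at 4 C; score combines spot fluorescence with its signal to noise ratio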
[12] = modulators of HCV replicon luciferase signal, primary screen, HCV replication inhibitor project, Huh7 cells, luciferase reporter (AID 1109); details: 48 h, higher = more signal;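 further: huh7 hepatoma cells harbouring a luciferase neomycin HCV replicon reporter; luciferase luminescence as measure of HCV replicon replication; test concentration not given here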
[13] = molecular target: Left-right determination factor 2 (Homo sapiens) (UniProt O00292); experiment: LEFTY2 binders on small-molecule microarrays, primary screen, biochemical, small-molecule microarray, 635 nm fluorescence scan (AID 1110); details: LEFTY2 binding, higher = more signal
[14] = molecular target: Calmodulin-1 (Homo sapiens) (UniProt P0DP23); experiment: CALM1 binders on microarrays, EGTA buffer, profiling panel, biochemical, small-molecule microarray, Cy5-labelled CALM1 (AID 1111); details: Cy5-CALM1 binding fluorescence, higher = more signal;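 further: labelled calmodulin applied in Tris saline Tween buffer holding calcium plus EGTA and DTT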
[15] = molecular target: Calmodulin-1 (Homo sapiens) (UniProt P0DP23); experiment: calcium-bound CALM1 binders on microarrays, profiling panel, artefact control for SMM control-protein annotation, biochemical, small-molecule microarray, Cy5-labelled CALM1, plus calcium (AID 1112); details: Cy5-CALM1 binding fluorescence, higher = more signal;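 further: score merges spot fluorescence with signal to noise from triplicate slides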
[16] = small-molecule microarray binders of probe aWnt5a, primary screen, biochemical, biotinylated probe, 635/667 nm fluorescence (AID 1113); details: higher = more signal;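 further: score merges 667 nm fluorescence intensity with signal-to-noise per printed feature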
[17] = small-molecule microarray binders of probe aShh, primary screen, biochemical, biotinylated probe, 635/667 nm fluorescence (AID 1114); details: higher = more signal;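 further: probe is biotin-labelled aShh protein from a stem cell growth factor screen; measures binding of labelled protein to compounds printed on the slide; score merges feature fluorescence at 667 nm with signal-to-noise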
[18] = small-molecule microarray binders of probe aNog, primary screen, biochemical, biotinylated probe, 635/667 nm fluorescence (AID 1115); details: higher = more signal;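 further: probe is biotinylated aNog protein used at 0.15 µg/mL for 1 h at 4 C; z-score combines 667 nm fluorescence of each spot with its signal to noise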
[19] = molecular target: Torsin-1A-interacting protein 1 (Homo sapiens) (UniProt Q5JTV8); experiment: LAP1 binders from COS7 cell lysate, primary screen, small-molecule microarray, 635/667 nm fluorescence (AID 1116); details: COS7-hLAP1 lysate binding, 635 nm fluorescence, higher = more signal
[20] = molecular target: Alpha-bungarotoxin (Bungarus multicinctus) (UniProt P60615); experiment: alpha-bungarotoxin binders on microarray, profiling panel, artefact control for SMM control protein annotation, biochemical, small-molecule microarray, Alexa647 label, 635/667 nm fluorescence (AID 1117); details: alpha-BTX-A647 binding fluorescence, higher = more signal
Alpha-bungarotoxin (Bungarus multicinctus), sequence (P60615 whole entry, looked up): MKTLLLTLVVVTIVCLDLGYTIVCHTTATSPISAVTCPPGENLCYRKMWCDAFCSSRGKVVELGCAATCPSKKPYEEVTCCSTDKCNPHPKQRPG

Torsin-1A-interacting protein 1 (Homo sapiens), sequence (Q5JTV8 whole entry, looked up): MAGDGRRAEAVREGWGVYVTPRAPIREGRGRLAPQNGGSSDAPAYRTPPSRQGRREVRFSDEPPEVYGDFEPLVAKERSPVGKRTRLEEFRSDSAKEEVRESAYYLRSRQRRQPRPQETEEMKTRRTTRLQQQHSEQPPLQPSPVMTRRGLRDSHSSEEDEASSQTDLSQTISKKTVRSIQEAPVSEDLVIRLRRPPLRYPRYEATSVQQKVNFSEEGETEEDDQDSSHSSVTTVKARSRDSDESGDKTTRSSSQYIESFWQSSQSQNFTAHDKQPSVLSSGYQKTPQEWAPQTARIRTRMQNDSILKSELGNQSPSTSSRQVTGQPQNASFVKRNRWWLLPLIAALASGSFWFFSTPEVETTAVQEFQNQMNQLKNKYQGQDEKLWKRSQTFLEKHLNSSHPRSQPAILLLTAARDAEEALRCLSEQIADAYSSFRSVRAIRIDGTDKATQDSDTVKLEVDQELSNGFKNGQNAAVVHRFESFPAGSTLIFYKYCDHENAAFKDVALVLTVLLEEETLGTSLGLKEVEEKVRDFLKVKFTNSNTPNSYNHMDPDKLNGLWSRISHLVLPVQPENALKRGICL
Fibroblast growth factor 10 (Homo sapiens), sequence (O15520 whole entry, looked up): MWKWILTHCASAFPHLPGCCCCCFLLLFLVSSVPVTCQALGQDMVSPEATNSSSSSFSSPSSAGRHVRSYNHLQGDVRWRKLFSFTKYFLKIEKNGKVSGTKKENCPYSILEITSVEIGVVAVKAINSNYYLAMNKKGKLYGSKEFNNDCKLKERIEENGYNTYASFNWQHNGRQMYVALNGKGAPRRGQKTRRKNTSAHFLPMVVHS
Epidermal growth factor receptor (Homo sapiens), sequence (P00533 whole entry, looked up): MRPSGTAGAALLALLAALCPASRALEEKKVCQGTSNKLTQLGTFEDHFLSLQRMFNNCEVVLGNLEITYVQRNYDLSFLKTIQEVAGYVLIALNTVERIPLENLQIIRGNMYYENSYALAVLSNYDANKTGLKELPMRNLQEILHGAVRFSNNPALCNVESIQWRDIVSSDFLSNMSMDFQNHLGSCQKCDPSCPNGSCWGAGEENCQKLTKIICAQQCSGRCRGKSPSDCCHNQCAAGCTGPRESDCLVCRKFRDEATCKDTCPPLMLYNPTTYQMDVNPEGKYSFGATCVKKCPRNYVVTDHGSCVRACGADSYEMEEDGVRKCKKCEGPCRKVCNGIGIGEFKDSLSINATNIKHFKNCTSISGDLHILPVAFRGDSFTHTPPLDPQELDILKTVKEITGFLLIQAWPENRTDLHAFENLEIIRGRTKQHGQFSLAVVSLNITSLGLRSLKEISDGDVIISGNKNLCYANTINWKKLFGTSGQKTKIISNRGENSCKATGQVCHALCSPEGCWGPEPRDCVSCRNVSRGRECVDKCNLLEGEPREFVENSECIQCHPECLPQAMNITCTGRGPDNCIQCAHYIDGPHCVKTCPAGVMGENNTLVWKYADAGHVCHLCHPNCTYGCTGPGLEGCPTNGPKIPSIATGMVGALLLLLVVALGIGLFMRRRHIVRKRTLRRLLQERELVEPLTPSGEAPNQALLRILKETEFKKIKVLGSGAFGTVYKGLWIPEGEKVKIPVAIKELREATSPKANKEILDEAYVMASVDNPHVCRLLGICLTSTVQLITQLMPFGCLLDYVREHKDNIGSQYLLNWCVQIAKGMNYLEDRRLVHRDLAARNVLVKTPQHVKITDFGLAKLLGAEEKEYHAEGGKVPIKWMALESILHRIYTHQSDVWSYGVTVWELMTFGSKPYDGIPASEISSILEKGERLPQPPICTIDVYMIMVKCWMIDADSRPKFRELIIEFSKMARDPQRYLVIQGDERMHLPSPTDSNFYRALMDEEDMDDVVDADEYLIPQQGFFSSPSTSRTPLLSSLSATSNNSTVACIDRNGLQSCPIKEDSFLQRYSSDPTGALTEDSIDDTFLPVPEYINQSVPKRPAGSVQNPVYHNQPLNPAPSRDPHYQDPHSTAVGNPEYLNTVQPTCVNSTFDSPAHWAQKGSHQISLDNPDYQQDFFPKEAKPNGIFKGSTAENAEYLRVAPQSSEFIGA
Follistatin-related protein 3 (Homo sapiens), sequence (O95633 whole entry, looked up): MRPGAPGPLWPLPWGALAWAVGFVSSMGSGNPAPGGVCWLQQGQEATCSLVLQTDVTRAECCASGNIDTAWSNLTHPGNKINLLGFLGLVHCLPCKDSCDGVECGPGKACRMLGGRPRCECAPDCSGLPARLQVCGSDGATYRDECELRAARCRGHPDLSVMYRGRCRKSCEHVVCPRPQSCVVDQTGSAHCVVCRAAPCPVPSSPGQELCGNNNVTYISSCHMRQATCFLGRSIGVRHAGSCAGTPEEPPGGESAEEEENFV
Dickkopf-related protein 1 (Homo sapiens), sequence (O94907 whole entry, looked up): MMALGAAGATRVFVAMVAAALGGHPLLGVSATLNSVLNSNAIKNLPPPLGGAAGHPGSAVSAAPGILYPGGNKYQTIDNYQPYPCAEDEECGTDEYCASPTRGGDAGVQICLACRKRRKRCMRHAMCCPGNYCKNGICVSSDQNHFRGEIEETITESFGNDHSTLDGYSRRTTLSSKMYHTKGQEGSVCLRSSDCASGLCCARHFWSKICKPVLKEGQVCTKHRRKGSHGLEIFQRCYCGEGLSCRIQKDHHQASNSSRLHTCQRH
Left-right determination factor 2 (Homo sapiens), sequence (O00292 whole entry, looked up): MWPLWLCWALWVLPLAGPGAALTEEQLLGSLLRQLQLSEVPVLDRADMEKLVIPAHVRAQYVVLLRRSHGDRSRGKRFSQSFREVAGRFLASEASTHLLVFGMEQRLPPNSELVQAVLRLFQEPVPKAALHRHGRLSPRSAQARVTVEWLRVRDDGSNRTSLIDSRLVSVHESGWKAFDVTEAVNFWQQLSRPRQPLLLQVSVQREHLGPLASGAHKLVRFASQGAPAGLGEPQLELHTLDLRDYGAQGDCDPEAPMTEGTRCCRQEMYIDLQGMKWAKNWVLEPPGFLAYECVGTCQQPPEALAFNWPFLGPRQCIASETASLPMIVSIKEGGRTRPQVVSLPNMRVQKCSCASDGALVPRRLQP

For `COc1ccc([Si](C)(C)[C@@H]2[C@@H](CC(=O)N(CCO)Cc3ccccc3)O[C@]3(C(=O)N(C)c4ccccc43)[C@H]2C)cc1`, which composite z-score [1] is on record?
Its composite z-score is 1.24.

And the composite z-score [2]?
Its composite z-score is 0.909.

And the composite z-score [3]?
Its composite z-score is 0.0207.

What about the z-score [4] of the same compound?
Its z-score is 0.841 (inactive).

And the composite z-score [5]?
The composite z-score was 1.05.

What about the composite z-score [6] of the same compound?
The composite z-score was 1.16.

What about the composite z-score [7] of the same compound?
Its composite z-score is 0.749.

And the composite z-score [8]?
The composite z-score was 1.39.

And the composite z-score [9]?
Its composite z-score is 1.32.

What about the composite z-score [10] of the same compound?
The composite z-score was 1.16.

And the composite z-score [11]?
Its composite z-score is 0.906.

What about the z-score [12] of the same compound?
The z-score was -3.95.

And the composite z-score [13]?
Its composite z-score is 0.813.

What about the composite z-score [14] of the same compound?
The composite z-score was 0.773.

And the composite z-score [15]?
Its composite z-score is -0.193.

What about the composite z-score [16] of the same compound?
The composite z-score was -0.0721.

And the composite z-score [17]?
Its composite z-score is 0.366.

What about the composite z-score [18] of the same compound?
The composite z-score was 0.422.

What about the composite z-score [19] of the same compound?
Its composite z-score is 0.44.

What about the composite z-score [20] of the same compound?
Its composite z-score is 0.805.

Which composite z-score [1] does the source give for `COC(=O)C1=CC(CCCO)=CC(C2CC2)N(Cc2sc3ccccc3c2Cl)C=C1C(=O)OC` (stereo not given) here?
The composite z-score was 1.17.

And the composite z-score [2]?
Its composite z-score is 0.589.

What about the composite z-score [3] of the same compound?
Its composite z-score is 0.724.

And the z-score [4]?
Its z-score is -0.8 (inactive).

And the composite z-score [5]?
The composite z-score was 1.02.

And the composite z-score [6]?
Its composite z-score is 0.902.

What about the composite z-score [7] of the same compound?
The composite z-score was 0.0108.

What about the composite z-score [8] of the same compound?
Its composite z-score is 0.766.

And the composite z-score [9]?
The composite z-score was -0.0017.

What about the composite z-score [10] of the same compound?
Its composite z-score is 1.06.

And the composite z-score [11]?
Its composite z-score is 1.44.

What about the z-score [12] of the same compound?
The z-score was -2.53.

And the composite z-score [13]?
The composite z-score was 0.101.

What about the composite z-score [14] of the same compound?
Its composite z-score is 1.49.

What about the composite z-score [15] of the same compound?
Its composite z-score is 0.952.

What about the composite z-score [16] of the same compound?
The composite z-score was 0.168.

And the composite z-score [17]?
Its composite z-score is 0.441.

And the composite z-score [18]?
The composite z-score was 0.838.

And the composite z-score [19]?
The composite z-score was 1.74.

What about the composite z-score [20] of the same compound?
The composite z-score was 1.84.

Which results are given for `CCOC(=O)C1=C[C@@H](CC)N(S(=O)(=O)c2ccc(C)cc2)[C@H]1c1ccccc1`?
composite z-score [1]: 0.689; composite z-score [2]: -0.1; composite z-score [3]: 0.521; z-score [4]: 0.803 (inactive); composite z-score [5]: 0.769; composite z-score [6]: 1.01; composite z-score [7]: 0.586; composite z-score [8]: 0.59; composite z-score [9]: 0.43; composite z-score [10]: 0.538; composite z-score [11]: 1.36; z-score [12]: -2.23; composite z-score [13]: 0.0917; composite z-score [14]: 1.07; composite z-score [15]: 0.26; composite z-score [16]: 0.0799; composite z-score [17]: -0.0709; composite z-score [18]: 0.925; composite z-score [19]: 0.905; composite z-score [20]: 0.54

Which composite z-score [1] does the source give for `C=CCNC(=O)[C@@H]1[C@H]2C(=O)O[C@H](c3ccccc3)[C@H](c3ccccc3)N2[C@H](c2ccc(O)cc2)[C@@]12C(=O)N(C(=O)OCCOC)c1ccccc12` here?
Its composite z-score is 1.03.

What about the composite z-score [2] of the same compound?
Its composite z-score is -0.0262.

And the composite z-score [3]?
Its composite z-score is 0.421.

And the z-score [4]?
The z-score was -1 (inactive).

What about the composite z-score [5] of the same compound?
Its composite z-score is 0.796.

What about the composite z-score [6] of the same compound?
The composite z-score was 1.02.

And the composite z-score [7]?
Its composite z-score is -0.405.

And the composite z-score [8]?
Its composite z-score is 0.638.

And the composite z-score [9]?
The composite z-score was -0.232.

What about the composite z-score [10] of the same compound?
The composite z-score was -0.188.

What about the composite z-score [11] of the same compound?
The composite z-score was 1.2.

What about the z-score [12] of the same compound?
The z-score was -1.43.

What about the composite z-score [13] of the same compound?
The composite z-score was -0.211.

What about the composite z-score [14] of the same compound?
Its composite z-score is 0.922.

And the composite z-score [15]?
The composite z-score was -0.42.

And the composite z-score [16]?
Its composite z-score is -0.0478.

And the composite z-score [17]?
The composite z-score was -0.0904.

And the composite z-score [18]?
Its composite z-score is 0.215.

What about the composite z-score [19] of the same compound?
Its composite z-score is 1.12.

What about the composite z-score [20] of the same compound?
The composite z-score was 2.27.

For `COc1ccc(C(O)C2C=CC3C(=O)NC(=O)C3N2Nc2ccccn2)cc1OCc1ccccc1` (stereo not given), which composite z-score [1] is on record?
The composite z-score was 0.524.

And the composite z-score [2]?
Its composite z-score is 0.0679.

What about the composite z-score [3] of the same compound?
The composite z-score was 0.668.

And the z-score [4]?
Its z-score is 1.04 (inactive).

And the composite z-score [5]?
Its composite z-score is -0.0457.

What about the composite z-score [6] of the same compound?
Its composite z-score is 0.13.

And the composite z-score [7]?
Its composite z-score is 0.208.

And the composite z-score [8]?
Its composite z-score is 0.187.

What about the composite z-score [9] of the same compound?
Its composite z-score is -0.236.

What about the composite z-score [10] of the same compound?
The composite z-score was 0.557.

And the composite z-score [11]?
The composite z-score was -0.156.

What about the z-score [12] of the same compound?
Its z-score is -0.129.

And the composite z-score [13]?
The composite z-score was -0.0932.

And the composite z-score [14]?
The composite z-score was 0.916.

What about the composite z-score [15] of the same compound?
The composite z-score was 0.0805.

What about the composite z-score [16] of the same compound?
Its composite z-score is -0.15.

And the composite z-score [17]?
The composite z-score was -0.0886.

What about the composite z-score [18] of the same compound?
The composite z-score was 0.185.

What about the composite z-score [19] of the same compound?
The composite z-score was 0.474.

What about the composite z-score [20] of the same compound?
The composite z-score was 0.251.

For `NCCCCCCNC(=O)[C@H]1C[C@H]2C(=O)NCC(=O)N2[C@H]1c1cccc(OCCO)c1`, which composite z-score [1] is on record?
The composite z-score was 1.56.

What about the composite z-score [2] of the same compound?
The composite z-score was 0.0447.

What about the composite z-score [3] of the same compound?
Its composite z-score is 0.161.

What about the z-score [4] of the same compound?
Its z-score is -0.283 (inactive).

And the composite z-score [5]?
Its composite z-score is 0.641.

And the composite z-score [6]?
The composite z-score was 1.1.

What about the composite z-score [7] of the same compound?
The composite z-score was 0.544.

What about the composite z-score [8] of the same compound?
Its composite z-score is 0.563.

What about the composite z-score [9] of the same compound?
The composite z-score was 0.978.

And the composite z-score [10]?
The composite z-score was -0.0745.

And the composite z-score [11]?
Its composite z-score is 0.298.

What about the z-score [12] of the same compound?
The z-score was -0.128.

And the composite z-score [13]?
The composite z-score was 0.816.

What about the composite z-score [14] of the same compound?
Its composite z-score is -0.0421.

What about the composite z-score [15] of the same compound?
Its composite z-score is -0.369.

And the composite z-score [16]?
Its composite z-score is -0.0643.

And the composite z-score [17]?
The composite z-score was 0.199.

What about the composite z-score [18] of the same compound?
The composite z-score was 0.0234.

What about the composite z-score [19] of the same compound?
The composite z-score was 0.963.

What about the composite z-score [20] of the same compound?
Its composite z-score is 1.37.
